Among all 290,000 compounds or so, about 260 (0.09%) were called active. The list comes from a sample in which actives are over-represented; it also holds similar structures and randomly drawn compounds. Measured potencies and affinities stand elsewhere. Values without a mark were called inactive. Cut-off read from the data, not from the text of the source: active = inhibition above about 50%; inactive = the rest.
Each compound was assayed against Kappa-type opioid receptor (Homo sapiens) (UniProt P41145) (assay: kappa opioid receptor blockers – cell-based, luminescence, uHTS (AID 1778)). Details: KOR beta-arrestin recruitment, antagonist mode, stronger effect = higher value; at 10 µM unless noted.
Sequence of Kappa-type opioid receptor (Homo sapiens) (P41145 whole entry, looked up): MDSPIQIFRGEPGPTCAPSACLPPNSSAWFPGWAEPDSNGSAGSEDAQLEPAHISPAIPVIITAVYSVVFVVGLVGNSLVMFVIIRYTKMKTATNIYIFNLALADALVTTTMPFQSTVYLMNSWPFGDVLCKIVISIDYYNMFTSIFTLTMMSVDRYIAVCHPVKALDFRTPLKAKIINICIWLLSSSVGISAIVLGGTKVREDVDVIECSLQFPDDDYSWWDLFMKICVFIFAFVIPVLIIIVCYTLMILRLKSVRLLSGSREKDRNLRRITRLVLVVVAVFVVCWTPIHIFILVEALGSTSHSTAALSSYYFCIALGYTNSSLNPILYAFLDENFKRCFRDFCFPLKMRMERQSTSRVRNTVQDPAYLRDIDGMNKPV
Work on `O=[N+]([O-])c1c(NCCCO)cc(Sc2nc3ccccc3s2)c2nonc12` yielded an inhibition of 42.1%. `CCCCCC(=O)N/N=C(\C)c1ccccn1` gave an inhibition of 10.5%. `CCOC(=O)c1c(C)[nH]c(C)c1C(=O)CSc1nc2ccccc2c(=O)n1-c1ccc(Cl)cc1` showed an inhibition of -15.4%. With `CCCCN(C)CC(O)Cn1cc(/C=C/C(=O)c2cccs2)c2ccccc21` (configuration not stated) the inhibition was 19.9%. `Cc1cc(NS(=O)(=O)c2ccc(NC(=O)c3ccc(Cl)cc3Cl)cc2)no1` gave an inhibition of -5.5%. In the case of `C=CCn1c(O)c(N=NC(=S)Nc2ccc(OC)cc2)c2ccccc21`, the inhibition is reported as 44.9%. With `CC1(C)Cc2c(sc3ncn4nnnc4c23)CO1` the inhibition was -7.5%. `Oc1c(C(c2ccccn2)N2CCCCC2)cc(Cl)c2cccnc12` (configuration not stated) showed an inhibition of -6.4%. `Cc1ccc(-c2nnn(CC(=O)N(c3ccccc3)C(C(=O)NC3CCCC3)c3ccncc3)n2)o1` (configuration not stated) was tested, and the inhibition was 5.7%. Work on `CC(NC(=O)Cn1cc(C(F)(F)F)ccc1=O)c1ccc(F)cc1` (configuration not stated) yielded an inhibition of -19.7%. For `CN(C)c1nc(=NCc2ccco2)ss1`, the inhibition was 83.2% (active). For `COc1ccc(CCN2C(=O)C(Oc3ccccc3C)C2c2ccc3c(c2)OCO3)cc1` (configuration not stated), the inhibition was -11%. With `O=[N+]([O-])c1c(Nc2ccc(O)cc2)cc(Cl)c2nonc12` the inhibition was 104% (active). `O=[N+]([O-])c1ccccc1OC/C(=N\O)c1ccccc1` was tested, and the inhibition was 13.6%. `O=C(C1=C[C@H](c2ccccc2)C[C@H](OCc2ccc(CO)cc2)O1)N1CCN(Cc2ccc3c(c2)OCO3)CC1` gave an inhibition of -13%. In the case of `Oc1ccccc1N=Nc1nc(-c2ccccc2)c(-c2ccccc2)[nH]1`, the inhibition is reported as 33.6%. Work on `Nc1nc(NC(=O)c2cccs2)nn1-c1ccccc1` yielded an inhibition of -23%. `CCc1nnc(NC(=O)c2c(OC)cccc2OC)s1` gave an inhibition of -5.6%. `N=C1SC(c2ccccc2)C(=O)N1c1ncc(Cc2ccccc2Cl)s1` (configuration not stated) gave an inhibition of 26.7%. `CCC1CCCCN1CCCNC(=O)c1csc2c1CCCCC2` (configuration not stated) was tested, and the inhibition was -8.9%. `Cc1nn(C)cc1CNC(=O)C1(C)CC1(Cl)Cl` (configuration not stated) showed an inhibition of 11.1%. Compound `COc1cc(/C=C/c2ccc3cccc(O)c3n2)cc(Br)c1OC` has an inhibition of -20%. In the case of `Cc1nn(C)cc1S(=O)(=O)Nc1ccc(F)c(F)c1`, the inhibition is reported as 9%. In the case of `O=C(OCn1ncc(Br)c(Br)c1=O)c1c(F)cccc1F`, the inhibition is reported as 28%. Compound `CCOc1ccc2nc(NC(=O)c3cnccn3)sc2c1` has an inhibition of -3.8%. Work on `Cc1cc(C(=O)Nc2ccc(Br)cc2)cs1` yielded an inhibition of 9.2%. For `CC(C)[C@H](NC(=O)[C@@H]1Cc2ccccc2CN1)C(=O)Nc1ccc2c(c1)OCCO2`, the inhibition was -1.1%.

From PubChem BioAssay AID1778 (Sanford-Burnham Center for Chemical Genomics, 2009)
